Assay outcomes (PubChem BioAssay)
An excerpt weighted towards active compounds, which were near 4.7% of everything screened.
PfHsp90 set2: reduces growth (ATP signal) of yeast expressing P. falciparum Hsp90 | S. cerevisiae expressing PfHsp90, BacTiter-Glo ATP, 48 h; yeast lacking PDR1 and PDR3 efflux regulators | actives 0.32% (n = 310,000) | inhibition, % at 9.4 µM | AID 504621;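 active means every replicate shows inhibition above about 80%, whatever the replicate mean, limit read from the data; inconclusive means mean inhibition reaches the set limit but some replicate falls short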;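 further: 0% = DMSO neutral controls and 100% = 20 µM radicicol positive controls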
TIM10 inh: growth inhibitors of TIM10 yeast strain. S. cerevisiae TIM10 strain growth, BacTiter-Glo luminescence, 24 h. inhibition, % at 10 µM. actives 1.4% (n = 330,000);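 active means inhibition of 40% or more at the single tested concentration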;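 further: wild-type TIM10 isogenic control strain grown at permissive 25 °C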
EBI2 antag: EBI2 (human) antagonism; AID 651636; P32249; inhibition, % at 5 µM; EBI2 beta-arrestin recruitment, luminescence, 7a,25-OHC stimulated; actives 0.81% (n = 360,000); in the data active means inhibition above about 38%;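 further: enzyme fragment complementation signal reports receptor beta-arrestin coupling in cells; 0% = agonist plus DMSO wells and 100% = wells without agonist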
Target sequence (P32249 whole entry, looked up, the tested form may be a part): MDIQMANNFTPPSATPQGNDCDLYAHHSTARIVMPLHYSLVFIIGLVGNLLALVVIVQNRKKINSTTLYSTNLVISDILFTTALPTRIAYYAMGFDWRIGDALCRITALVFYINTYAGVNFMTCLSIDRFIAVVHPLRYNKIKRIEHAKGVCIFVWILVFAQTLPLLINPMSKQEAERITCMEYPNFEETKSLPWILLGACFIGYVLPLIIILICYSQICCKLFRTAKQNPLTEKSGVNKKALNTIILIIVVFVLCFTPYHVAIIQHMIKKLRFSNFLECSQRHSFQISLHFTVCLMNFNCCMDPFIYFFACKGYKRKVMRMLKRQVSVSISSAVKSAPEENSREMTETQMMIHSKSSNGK
tim10-1 inh: tim10-1 yeast growth inhibition | S. cerevisiae tim10-1 ts strain growth, BacTiter-Glo, 24 h | inhibition, % at 20 µM | actives 2.2% (n = 330,000) | AID 463190;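 active means inhibition of at least 40%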;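 further: mutant grown at 25 °C; 0% = DMSO wells with yeast and 100% = wells holding no yeast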
SKKanGAS inh: SKKanGAS growth inhibition; inhibition, % at 7.5 µM; actives 1.3% (n = 300,000); S. pyogenes SKKanGAS, kanamycin growth, BacTiter-Glo, 6 h; AID 1662;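 active means mean replicate score, as percent of positive control median, at least 50; inconclusive means mean below 50 but one replicate at or above 50; inactive means mean and every replicate below 50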;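 further: strain carries kanamycin resistance gene driven by streptokinase promoter and grows in 40 µg/ml kanamycin; loss of luminescence reflects streptokinase promoter inhibition or plain growth inhibition; 0% = median of DMSO wells and 100% = positive control at its reference dose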
tim23-1 inh: tim23-1 yeast growth inhibition; S. cerevisiae tim23-1 growth, BacTiter-Glo luminescence, 24 h; inhibition, % at 20 µM; actives 1.3% (n = 330,000);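 active means growth inhibition of the mutant yeast at or above 50%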;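 further: temperature-sensitive mutant grown at 25 °C; plate controls were DMSO-treated mutant yeast for no effect and medium wells lacking yeast for full effect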
tim23-1 confirm: confirmation of tim23-1 mutant yeast growth inhibitors; shares compounds with tim23-1 inh; S. cerevisiae tim23-1 growth, BacTiter-Glo luminescence, 24 h; inhibition, % at 20 µM; actives 83% (n = 4,400);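 active means inhibition above about 39% in either of two replicate wells at 20 µM, limit read from the data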;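 further: temperature-sensitive tim23-1 mutant grown at 25 °C; 0% = DMSO wells with yeast and 100% = medium wells without yeast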
* hit, by the source's call; ? = inconclusive; . = no result shown.

SMILES	PfHsp90 set2	TIM10 inh	EBI2 antag	tim10-1 inh	SKKanGAS inh	tim23-1 inh	tim23-1 confirm
Cn1nc(C(=O)NNC(=O)Cc2ccc(S(=O)(=O)N3CCOCC3)s2)c2ccccc2c1=O	-40	.	-3	.	.	.	.
Cc1c(C(=O)N2CCN(c3ncccn3)CC2)oc2ccc(F)cc12	-15	8	38	6	.	31	.
O=C(c1ccc(N2C(=O)CCC2=O)cc1)N1CCCSC1=Nc1ccccc1	.	.	0	.	.	.	.
O=c1cc(CSc2ccc(S(=O)(=O)N3CCCCC3)cn2)nc2sccn12	-24	15	-2	27	5	66*	38
COC(=O)[C@H](CC(C)C)N1Cc2cc(OC)cc(OC)c2-c2ccccc2S1(=O)=O	-8	3	0	26	.	50*	26
CCOC(=O)c1sc(NC(=O)c2cc(-c3ccccc3)nc3ccccc23)c(C#N)c1C	-36	-2	-3	17	32	28	.
CCCc1nc(NCCO)c(C#N)c2c1CCCC2	.	-29	12	17	-2	25	.
C(=N\Nc1nc2ccccc2s1)/c1ccccn1	.	25	.	37	75*	58*	61*
N#Cc1ccc(NC(=S)NC(=O)C2CCCCC2)cc1	25	33	-5	27	.	51*	49*
CSc1nc2nc3c(cc2c(=O)n1-c1ccccc1C)CCCC3	23	10	-12	17	-7	55*	44*
Cc1ccc(OCC(=O)Nc2ccc(N(C)C)cc2)cc1	5	-6	1	-9	-18	5	.
CCn1cc(Br)c(C(=O)Nc2ccc(F)c(Cl)c2)n1	8	27	-9	28	0	53*	44*
CC1=NOC(=O)/C1=C\c1ccc(-c2cccc(Cl)c2)o1	-14	32	-9	16	-12	57*	69*
Cc1cccc(OCC(=O)N2CCN(S(C)(=O)=O)CC2)c1	14	-5	1	8	4	18	.
COc1ccc(S(=O)(=O)N2CCN(Cc3cccc(OC)c3)CC2)cc1	10	21	6	25	1	55*	43*
COc1cccc(-c2coc3c(C)c4oc(=O)c(CC(=O)O)c(C)c4cc23)c1	-6	24	-2	1	17	12	.
Cc1nn(C)c(C(=O)N/N=C/c2cccc(Oc3ccccc3)c2)c1Br	.	18	22	38	0	52*	40*
COc1ccc(C2CC(c3ccc(Br)cc3)=NN2C(=O)CCC(=O)O)cc1OC (stereo not drawn)	11	-1	-16	1	-5	96*	15
O=C(Nc1ccc(F)c(Cl)c1)c1ccccc1	6	34	-2	14	.	64*	67*
COc1ccc(-c2cc(-c3ccc(C)cc3)n[nH]2)c(O)c1	1	21	16	8	77*	54*	-21
CC(C)(C)NC(=O)C1(C)CCC(=O)N1C1CC1 (stereo not drawn)	.	.	-4	.	.	.	.
COc1ccc(-c2ccnc3c(Br)c(C)nn23)cc1	-7	13	2	32	.	50*	53*
CNc1nc(N)c([N+](=O)[O-])c(NC2CCCCC2)n1	-57	-7	-14	19	5	14	.
O=c1c2ccccc2nc(-c2ccc([N+](=O)[O-])cc2)n1O	8	30	-5	37	2	52*	47*
COc1ccc(OC)c(S(=O)(=O)NC(=O)C2(C)CCN2C(=O)CC2CCCC2)c1 (stereo not drawn)	.	.	-2	.	.	.	.
SMILES	PfHsp90 set2	TIM10 inh	EBI2 antag	tim10-1 inh	SKKanGAS inh	tim23-1 inh	tim23-1 confirm
CNc1nc(-c2ccccc2)nnc1C(F)(F)F	7	2	-17	-3	6	9	.
Oc1ccc(-c2nc3cnccn3c2Nc2ccc3c(c2)OCCO3)cc1	-17	-3	7	4	-4	-8	.
CCCCNc1c(-c2ccc(OC)c(SC(C)CC)c2)nc2cc(C)ccn12 (stereo not drawn)	-12	20	31	29	.	55*	51*
O=C(N/N=C/c1cccc(Oc2ccccc2)c1)c1ccccc1F	.	1	18	33	-3	50*	46*
CC(=O)Nc1ccc(S(=O)(=O)N(Cc2cccnc2)Cc2cc3ccc(C)cc3[nH]c2=O)cc1	-2	14	-2	38	1	52*	53*
COc1ccc(S(=O)(=O)N2CCN(C(=O)c3ccc4ccccc4n3)CC2)cc1	-3	36	8	38	.	58*	61*
O=C(Nc1ccccc1C(=O)Nc1ccc(Br)cn1)c1ccccc1Cl	-29	18	-13	37	.	52*	54*
S=C(NCC1CCCO1)N1CCN(c2ccccc2)CC1 (stereo not drawn)	-9	1	-5	2	-5	2	.
CC1CC(NC(=O)c2c(O)nc3sccn3c2=O)CC(C)(C)C1 (stereo not drawn)	-63	-2	-19	-15	50*	64*	-12
COC(=O)C[C@H]1CC[C@H](NC(=O)c2cccc(F)c2)[C@@H](CO)O1	.	.	-6	.	.	.	.
O=c1[nH]c2ccccc2cc1CN(Cc1ccco1)S(=O)(=O)c1ccccc1	-4	10	6	13	4	31	.
CCCCCOC(=O)Cc1c(C)nc(-c2ccccc2)[nH]c1=O	0	20	0	31	0	54*	52*
S=C(Nc1ccc(Oc2ccccc2)cc1)NC1CCCC1	-28	16	-35	38	4	42	.
FC(F)(F)c1cnc(Sc2ncn[nH]2)c(Cl)c1	14	-4	-19	6	8	10	.
CCOC(=O)c1csc(NC(=O)c2ccc3c(c2)OCCO3)n1	.	16	7	20	?	26	.
Fc1ccc(CSc2nc3ccccc3[nH]2)c2ccccc12	-44	39	18	32	50*	56*	55*
COc1ccc(Nc2ccc(OC)cc2)cc1	.	21	10	25	1	21	.
COc1ccc(C(=O)CC(=O)c2ccccc2O)cc1	-31	7	-10	4	24	50*	52*
Cc1cccc(Nc2nc(N)c([N+](=O)[O-])c(N3CCCC(C)C3)n2)c1 (stereo not drawn)	104*	-46	7	23	22	50*	20
CCC(C)Sc1cccc(-c2nc3cnccn3c2NC2CCCCC2)c1 (stereo not drawn)	19	19	12	21	.	50	41*
COc1ccc(C(=O)Nc2ccc(S(=O)(=O)N3CCCCC3C)cc2)c(OC)c1OC (stereo not drawn)	-19	20	9	35	4	31	.
COc1ccc(-c2nc3ccccc3[nH]2)cc1	54	36	-6	-2	26	63*	57*
COc1ccc(OC)c(CNC(=O)c2nn(C)c3c2CS(=O)(=O)c2ccccc2-3)c1	-1	5	-2	-20	-4	6	.
